MITF TRPM1 inh: reduces MITF-dependent TRPM1 promoter luciferase signal | 330,000 tested, 0.83% active | inhibition, % at 12.5 µM | AID 488899 | SK-MEL-5 TRPM1 promoter luciferase, 24 h;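 active means mean inhibition across replicates of 60% or more, whatever share of single replicates reaches that level; inconclusive means some that reach 60%, reason not given; inactive means mean inhibition across replicates below 60%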
LGR2 antag: blocks bursicon-induced cAMP signaling via Drosophila LGR2; AID 720647; inhibition, % at 9.99 µM; HEK293 LGR2, CRE-luciferase, bursicon-stimulated, 4 h; 380,000 tested, 0.35% active;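 active means drop in luminescence signal, shown as inhibition above about 50% in the replicate tests, limit read from the data, passing the limit was not always enough; inconclusive means probably only some replicates passing the limit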;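 further: agonist challenge used bursicon conditioned medium at about half maximal strength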
TWEAK Fn14 block: TWEAK-Fn14 signaling inhibition. TWEAK-stimulated Fn14 reporter cells, luciferase luminescence, 8 h. inhibition, % at 10 µM. 360,000 tested, 2% active. AID 1159606; in the data active means inhibition above about 50%
MITF act: MITF TRPM1 promoter activation in melanoma cells. SK-MEL-5 TRPM1-promoter luciferase, 24 h; % of positive control, neutral wells = 0. activation, % at 12.5 µM. 300,000 tested, 0.75% active;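 active means mean activation of at least 80% with every replicate also reaching 80%; inconclusive means mean reaches 80% but some replicate falls short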;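 further: 0% = neutral control wells and 100% = parthenolide positive control wells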
TROY NFkB inh: blocks TROY-dependent signaling in reporter cells; Q293 LMP1-TROYcd NF-kB luciferase reporter, 4 h; AID 1347056; inhibition, % at 10 µM; 360,000 tested, 0.98% active;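 active means compounds whose plate-normalised and pattern-corrected inhibition of the luciferase reporter signal at the single screening dose is 50% or more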
EBV LMP1 NFkB: inhibitors of Epstein-Barr LMP1-induced NF-kappaB reporter. LMP1-induced NF-kappaB luciferase reporter cells, luminescence. inhibition, % at 12.5 µM. 350,000 tested, 0.69% active. AID 504558; in the data active means inhibition above about 41%; inconclusive means no clear call, values can overlap the other calls;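 further: 0% = neutral control wells and 100% = reference inhibitor control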
An asterisk follows results filed as active. Sampled rows, rich in hits. Any-hit rate of the full collection: about 3%.

Screening CO[C@H]1CN(C)C(=O)c2ccc(NC(C)=O)cc2OC[C@@H](C)N(CC2CCCCC2)C[C@H]1C returned LGR2 antag 4.9.
For O=C(COc1ccccc1)Nc1ccc(-c2nnc(-c3ccco3)o2)cc1 the results were MITF TRPM1 inh -3.6, LGR2 antag -34.1, TWEAK Fn14 block -13.6, MITF act 0.3, TROY NFkB inh -40.0 and EBV LMP1 NFkB -17.6.
For c1ccc(CNc2ccc(N3CCOCC3)cc2)cc1 the results were MITF TRPM1 inh -40.5, LGR2 antag -10.0, TWEAK Fn14 block 31.8, MITF act 43.0, TROY NFkB inh 65.0* and EBV LMP1 NFkB -1.3.
Screening COC(=O)c1ccc(Oc2nc(N3CCCCC3)nc(N3CCOCC3)n2)cc1 returned MITF TRPM1 inh -3.5, TWEAK Fn14 block 3.9, MITF act 6.5, TROY NFkB inh -2.9 and EBV LMP1 NFkB -14.8.
O=C(Nc1ccc2c(c1)OCO2)c1ccc2c(c1)OCO2 was read as MITF TRPM1 inh -18.5, LGR2 antag 16.5, TWEAK Fn14 block 42.1, MITF act 19.9, TROY NFkB inh -25.2 and EBV LMP1 NFkB 11.6.
`Cc1cc(C(=O)Nc2nc(C)c(C(=O)N(C)C)s2)ccc1[N+](=O)[O-]` gave MITF TRPM1 inh -20.1, LGR2 antag 1.4, TWEAK Fn14 block 53.5*, MITF act 14.2, TROY NFkB inh 61.8* and EBV LMP1 NFkB 0.9.
CCCNC(=O)Nc1ccc2c(c1)C(=O)N(C)C[C@@H](OC)[C@H](C)CN(CC1CCCC1)[C@@H](C)CO2 was read as LGR2 antag -14.1.
CC1=CN2C(=N)/C(=C/c3ccc([N+](=O)[O-])o3)C(=O)N=C2S1 was read as MITF TRPM1 inh 88.6*, LGR2 antag inconclusive, TWEAK Fn14 block 45.4, MITF act -88.8, TROY NFkB inh -18.7 and EBV LMP1 NFkB -24.0.
`COCC(=O)N(Cc1cc2ccccc2[nH]c1=O)c1ccccc1OC` gave MITF TRPM1 inh 3.9, TWEAK Fn14 block 79.4*, MITF act -5.7 and EBV LMP1 NFkB -4.4.
Cc1cc(C)c(S(=O)(=O)N2CCN(C(=O)CCOc3ccccc3C)CC2)c(C)c1 was read as LGR2 antag -11.8, TWEAK Fn14 block -33.8, TROY NFkB inh 24.6 and EBV LMP1 NFkB 63.8*.
`CSc1nccc(N/N=C/c2ccccc2)n1` gave MITF TRPM1 inh -87.9, LGR2 antag -116.8, TWEAK Fn14 block 12.4, MITF act 97.0*, TROY NFkB inh -24.8 and EBV LMP1 NFkB -13.6.
CCCn1nnc(NC(=O)c2ccc3ccccc3c2)n1 was read as MITF TRPM1 inh -118.5, LGR2 antag -64.2, TWEAK Fn14 block -4.6, MITF act 121.6*, TROY NFkB inh -32.0 and EBV LMP1 NFkB -32.9.
O=[N+]([O-])c1ccc(N=Nc2c(Cl)cc(O)cc2Cl)cc1 was read as MITF TRPM1 inh 18.0, LGR2 antag 21.7, TWEAK Fn14 block 87.0*, MITF act -22.5, TROY NFkB inh 26.6 and EBV LMP1 NFkB 35.0.
`CC(C)Cn1c(N)c(C(=O)CSc2ccc3c(c2)OCCO3)c(=O)n(C)c1=O` gave MITF TRPM1 inh 39.9, TWEAK Fn14 block 68.5*, MITF act -38.9, TROY NFkB inh 50.0 and EBV LMP1 NFkB 39.0.
O=C1CSC(=S)N1Cc1ccccc1 was read as LGR2 antag 18.4, TWEAK Fn14 block -14.1, TROY NFkB inh 5.6 and EBV LMP1 NFkB 41.5*.
O=C(NC1CCCCC1)c1ccc2c(c1)OCO2 was read as MITF TRPM1 inh -62.8, LGR2 antag -26.4, TWEAK Fn14 block -19.1, MITF act 65.1, TROY NFkB inh -27.9 and EBV LMP1 NFkB -20.2.
Screening Cc1ccccc1-c1nc(CN2CCC(C(=O)NCCCN3CCCC(C)C3)CC2)c(C)o1 (centres undefined) returned MITF TRPM1 inh 93.7*, LGR2 antag -2.4, TWEAK Fn14 block -13.2, MITF act -93.1, TROY NFkB inh 2.5 and EBV LMP1 NFkB -14.8.
`Cc1ccc(S(=O)(=O)NCC[C@@H]2CC[C@H](NS(=O)(=O)c3ccccc3Cl)[C@@H](CO)O2)cc1` gave LGR2 antag 2.0.
Cc1[nH]n(C(N)=S)c(=O)c1N=Nc1cccc([N+](=O)[O-])c1C was read as MITF TRPM1 inh -73.3, TWEAK Fn14 block -34.9, MITF act 64.0, TROY NFkB inh -32.5 and EBV LMP1 NFkB -10.8.
CCOc1cc(/C=C\[N+](=O)[O-])ccc1OCC(=O)Nc1ccccc1C was read as MITF TRPM1 inh 90.7*, TWEAK Fn14 block -27.0, MITF act -90.6, TROY NFkB inh 11.8 and EBV LMP1 NFkB 22.0.
For COc1ccc(S(=O)(=O)Nc2ccc3c(c2)CC(=O)N([C@@H](C)CO)C[C@@H](C)[C@@H](CN(C)C(=O)Nc2cccc4ccccc24)O3)cc1 the results were LGR2 antag 10.8.
For C[C@H](O)C#Cc1cnc2c(c1)C(=O)N([C@H](C)CO)C[C@H](C)[C@H](CN(C)C(=O)CC1CC1)O2 the results were LGR2 antag 6.5.
Screening O=C(C[C@@H]1CC[C@H](NC(=O)c2ccncc2)[C@H](CO)O1)Nc1ccccc1 returned LGR2 antag 1.5.
O=c1[nH]c(SCc2cccc(Cl)c2)nc2ccccc12 was read as MITF TRPM1 inh -4.5, LGR2 antag -1.7, TWEAK Fn14 block 1.7, MITF act 1.9, TROY NFkB inh -18.6 and EBV LMP1 NFkB -0.6.
`CCc1nnc(NC(=O)CSc2ccc(-c3ccc(-n4cccn4)cc3)nn2)s1` gave MITF TRPM1 inh -75.7, LGR2 antag -30.6, TWEAK Fn14 block -40.1, MITF act 81.7*, TROY NFkB inh -58.4 and EBV LMP1 NFkB -11.8.
COc1ccc(C(=O)N/C(=C/c2ccc(Cl)cc2)C(=O)Nc2ccc(C(=O)O)cc2)cc1 was read as MITF TRPM1 inh -4.5, LGR2 antag -7.8, TWEAK Fn14 block 99.6*, MITF act 6.8, TROY NFkB inh -23.9 and EBV LMP1 NFkB -8.9.
For CCOC(=O)c1cccc(-c2c(-c3ccccc3)ncc3cc(OC)c(OC)cc23)c1 the results were MITF TRPM1 inh -94.8, LGR2 antag -54.9, TWEAK Fn14 block -66.2, MITF act 97.4*, TROY NFkB inh -9.2 and EBV LMP1 NFkB 8.3.
`CCCC(=O)Nc1ccc2c(c1)C(=O)N(C)C[C@@H](OC)[C@@H](C)CN(CC1CCCC1)[C@H](C)CO2` gave LGR2 antag -9.0.
For CC(C)NC(=O)Nc1ccc2c(c1)C(=O)N([C@H](C)CO)C[C@@H](C)[C@H](CN(C)S(=O)(=O)c1cn(C)cn1)O2 the results were LGR2 antag -6.9.
`CC(C)(O)C#Cc1ccc([C@@H]2C[C@H]3CN(c4ccccc4)C(=O)[C@]34CCCN24)s1` gave MITF TRPM1 inh 45.0, LGR2 antag 1.3, TWEAK Fn14 block 19.4, MITF act -43.9, TROY NFkB inh 1.7 and EBV LMP1 NFkB 54.3*.

Compound activity deposited in PubChem BioAssay by several laboratories.
